Laboratory results taken from PubChem BioAssay (NCATS).
Records with an inconclusive call do not appear. Active and inactive are the calls of the source. Unless noted, calls follow the shape of the full dose curve.

What was measured:
[1] = molecular target: Bile acid receptor (Homo sapiens) (UniProt Q96RI1); assay: qHTS assay for small molecule antagonists of farnesoid X receptor signaling (AID 588526); also: % is scaled to controls: 0 for no effect and ±100 for the full control effect
Method in brief: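 Concentration-response titrations were fitted to the Hill equation for half-maximal inhibition and maximal response, with data normalised to 50 uM chenodeoxycholic acid and DMSO control wells. Cells: FXR-UAS-bla HEK293T, dialyzed FBS.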

[2] = qHTS assay for small molecule antagonists of peroxisome proliferator-activated receptor delta signaling (AID 588535; active = well fitted inhibition curve with a large enough effect in the signal ratio, with a control signal flat, not every such curve was filed as active; the % refers to the signal ratio;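 as to max response: cells co-treated with a PPAR-delta agonist as stimulator during compound exposure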); conditions: HEK293T PPARd-UAS-bla, beta-lactamase FRET ratio, 18 h; 460 nm channel
Method in brief: (§1)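 Reporter: UAS-bla under PPAR-delta response element, HEK293T host. Medium: 2% charcoal/dextran FBS. Dosing: titration, 18 hrs, 37 C. Detection: CCF4, 2 hrs RT, 405 ex/460 and 530 em.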

[3] = molecular target: Peroxisome proliferator-activated receptor delta (Homo sapiens) (UniProt Q03181); assay: as above
Method in brief: as §1

[4] = molecular target: Peroxisome proliferator-activated receptor gamma (Homo sapiens) (UniProt P37231); assay: qHTS assay for small molecule agonists of peroxisome proliferator-activated receptor gamma signaling (AID 588536; active = well fitted curve in the direction sought with a large enough effect in the signal ratio, with a control signal flat, not every such curve was filed as active; the % refers to the signal ratio;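 also: 0% = DMSO basal wells and 100% = rosiglitazone at 2 µM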)
Method in brief: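 Test agents, titrated, stimulated HEK293 UAS-bla cells overnight (16 h, 37 C). Substrate CCF4 was then added for two hours at room temperature before fluorescence reading.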

[5] = molecular target: Peroxisome proliferator-activated receptor gamma (Homo sapiens) (UniProt P37231); assay: qHTS assay for small molecule antagonists of peroxisome proliferator-activated receptor gamma signaling (AID 588537; active = well fitted inhibition curve with a large enough effect in the signal ratio, with a control signal flat, not every such curve was filed as active; the % refers to the signal ratio;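 also: reporter cells co-stimulated with 50 nM rosiglitazone agonist during compound treatment; % of control where 0% means no effect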)
Method in brief: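 We seeded GeneBLAzer HEK293 reporter cells at 3000 per well, allowed 6-6.5 h attachment at 37 C, then co-treated with test compound titrations and 50 nM rosiglitazone overnight (16 h). Inhibition was quantified from 460/530 nm emission ratios.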

[6] = molecular target: Vitamin D3 receptor (Homo sapiens) (UniProt P11473); assay: qHTS assay for small molecule antagonists of vitamin D receptor signaling (AID 588541);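 also: receptor activated by calcitriol during compound treatment; series mostly up to about 77 µM; % is scaled to controls: 0 for no effect and ±100 for the full control effect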
Method in brief: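 VDR-UAS-bla HEK293T cells (2000/well, 2% charcoal-stripped FBS) were treated with titrated compounds plus 1-alpha,25-dihydroxyvitamin D3 (50 nM or 3 nM final) for 16 h at 37 C. CCF4 beta-lactamase fluorescence was read; Hill fits gave IC50.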

[7] = molecular target: Vitamin D3 receptor (Homo sapiens) (UniProt P11473); assay: qHTS assay for small molecule agonists of vitamin D receptor signaling (AID 588543);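 also: 0% = DMSO basal and 100% = reference agonist control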
Method in brief: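 Agonist-mode beta-lactamase reporter: HEK293T VDR-UAS-bla cells in charcoal-stripped 2% FBS, compound series 16 h 37 C, CCF4 2 h RT. EC50 from Hill fit, scaled against DMSO and 50 nM calcitriol control.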

[8] = qHTS assay for small molecule agonists of retinoid X receptor alpha signaling (AID 588544); conditions: HEK293T RXRa-UAS-bla, beta-lactamase reporter, 18 h; 530 nm emission;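 as to activation: 0% = DMSO basal wells and 100% = reference agonist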
[9] = molecular target: Retinoic acid receptor RXR-alpha (Homo sapiens) (UniProt P19793); assay: as above
[10] = molecular target: Thyroid hormone receptor beta (Homo sapiens) (UniProt P10828); assay: qHTS assay for small molecule agonists of thyroid hormone receptor beta signaling (AID 588545);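 also: 0% = DMSO only and 100% = 10 nM T3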
Method in brief: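 TR-UAS-bla-GripTite HEK 293 cells in medium with 2% charcoal/dextran FBS, 0.1 mM NEAA and 1 mM sodium pyruvate were treated with titrated compounds for 18 hrs at 37 C. Beta-lactamase reporter was read with CCF4 dye (ex 405, em 460/530 nm); EC50 from Hill fits.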

[11] = molecular target: Thyroid hormone receptor beta (Homo sapiens) (UniProt P10828); assay: qHTS assay for small molecule antagonists of thyroid hormone receptor beta signaling (AID 588547; active = well fitted inhibition curve with a large enough effect in the signal ratio, with a control signal flat, not every such curve was filed as active; the % refers to the signal ratio;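 also: cells stimulated with 0.4 nM T3 agonist during compound exposure; series mostly up to about 77 µM; % is scaled to controls: 0 for no effect and ±100 for the full control effect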); conditions: TR-UAS-bla HEK293, beta-lactamase ratio, antagonist mode, 18 h
Method in brief: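 TR-UAS-bla GripTite HEK293 cells in 2% charcoal/dextran FBS medium were preincubated 4 h at 37 C, given compound (0.59 nM to 92 uM) plus 0.4 nM T3 (final) for 18 h, then CCF4 for 2 h at RT; Hill fit gave IC50.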

[12] = qHTS assay for small molecule agonists of the antioxidant response element (ARE) signaling pathway (AID 651741; active = well fitted activation curve with a large enough effect in the signal ratio; the % refers to the signal ratio; also: % of control where 0% means no effect)
Method in brief: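 Compounds in DMSO are pinned onto HepG2 ARE-bla cells (2,000/well) that were preincubated 5 h; plates stay 16 h at 37 C, then beta-lactamase activity is detected with LiveBLAzer B/G substrate by fluorescence.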

[13] = qHTS assay for small molecule activators of the p53 signaling pathway (AID 651743; active = well fitted activation curve with a large enough effect in the signal ratio, not every such curve was filed as active; the % refers to the signal ratio; also: series mostly up to about 92 µM; % of control where 0% means no effect); conditions: HCT-116 p53RE-bla, beta-lactamase FRET ratio, 16 h; activation: stronger effect = higher value
Method in brief: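 Cell-based beta-lactamase reporter (p53 response elements, HCT-116 background). After a 5-hour preincubation, cells received compound for 16 hours at 37 C; substrate development ran 2 hours at room temperature.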

[14] = qHTS assay for small molecule activators of the nuclear factor-kappa B (NF-kB) signaling pathway (AID 651749; active = well fitted activation curve with a large enough effect in the signal ratio; the % refers to the signal ratio; also: series mostly up to about 77 µM; % of control where 0% means no effect); conditions: NF-kB-bla ME-180 cells, beta-lactamase FRET ratio, 16 h; stronger effect = higher value
Method in brief: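 Screening used 2,000 ME-180 reporter cells per well exposed to pinned compound (23 nL) or DMSO; after 16 hr at 37C, beta-lactamase expression under NF-kB control was assessed through FRET.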

[15] = qHTS assay for environmental chemicals that activate the Aryl hydrocarbon Receptor (AhR) signaling pathway (AID 651777; active = well fitted curve in the direction sought with a large enough effect; an effect the other way counts as inactive or inconclusive; also: % of control where 0% means no effect; nearly all actives have a fitted effect of over 15% in size); conditions: 1A2-DRE human hepatoma cells, luciferase, 24 h; activation: stronger effect = higher value
Method in brief: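 Luminescence read-out: One-Glo added for 30 min at RT after 24 hr compound treatment (37 C, 5% CO2) of human hepatoma cells expressing a DRE/CYP1A2 promoter–luciferase reporter; increased signal indicates AhR activation.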

[16] = molecular target: Peroxisome proliferator-activated receptor alpha (Homo sapiens) (UniProt Q07869); assay: qHTS assay for small molecule agonists of the peroxisome proliferator-activated receptor alpha (PPARalpha) signaling pathway (AID 651778; active = well fitted curve in the direction sought with a large enough effect; an effect the other way counts as inactive or inconclusive; also: % of control where 0% means no effect); conditions: PathHunter PPARalpha complementation, chemiluminescence, 6 h; max response: stronger effect = higher value
Method in brief: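 Cells plated at 2,000/well and held overnight at 37 C, 5% CO2, then compound added by pin tool for 6 hr; after PathHunter detection reagent and 60 min at room temperature, chemiluminescence from enzyme complementation was read.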

[17] = qHTS assay for small molecule agonists of the antioxidant response element (ARE) signaling pathway measured by Nrf2-dependant transcriptional activity (AID 720636; active = well fitted curve in the direction sought with a large enough effect in the repeat runs; an effect the other way counts as inactive or inconclusive;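 also: HepG2 cells with an ARE-driven luciferase reporter; % of control where 0% means no effect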)
Method in brief: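 HepG2 ARE-luc reporter line, 1% dialyzed FBS; 6 hr attachment at 37 C, compound pinned in, 16 hr at 37 C/5% CO2; ONE-Glo, 30 min RT, luminescence read.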

[18] = qHTS assay for small molecule agonists of the antioxidant response element (ARE) signaling pathway measured by Nrf2-dependant transcriptional activity - cell viability counter screen (AID 720653; active = well fitted curve in the direction sought with a large enough effect in the repeat runs; an effect the other way counts as inactive or inconclusive; also: % is scaled to controls: 0 for no effect and ±100 for the full control effect); conditions: ARE-bla HepG2 viability, CellTiter-Glo ATP luminescence, 16 h; max response: stronger effect = lower value
Method in brief: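 ARE-bla HepG2 cells (2,000/well) rested 5 hrs at 37C/5% CO2, then exposed to compounds in DMSO for 16 hrs. Viability was read in the same wells as intracellular ATP by luminescence, 30 min at room temperature after reagent addition.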

[19] = qHTS assay for cell viability of the p53RE-bla HCT-116 cell line (AID 743292; active = well fitted curve in the direction sought with a large enough effect; an effect the other way counts as inactive or inconclusive; also: % is scaled to controls: 0 for no effect and ±100 for the full control effect; nearly all actives have a fitted effect of over 55% in size)
Method in brief: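 Luminescent ATP quantitation (CellTiter-Glo) served as the viability read-out; reagent was added after 16 h compound exposure at 37 C and read after 30 min at room temperature. Cells: p53RE-bla HCT-116, 4,000 per well.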

[20] = NCATS anti-infectives library activity on HEK293 viability as a counter-qHTS vs the C. elegans viability qHTS (AID 1745854; active = well fitted curve in the direction sought with a large enough effect; an effect the other way counts as inactive or inconclusive)
Method in brief: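 HEK293 cells (1,500/well) exposed 24 hr at 37C to 1:5 titrations, up to 41.7 uM final; counter-screen to a C. elegans viability qHTS. Viability by CellTiter-Glo luminescence after 10 min at room temperature; digitonin as control.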

[21] = molecular target: Nuclear receptor subfamily 1 group I member 2 (Rattus norvegicus) (UniProt Q9R1A7); assay: qHTS assay for small molecule activators of the rat pregnane X receptor (rPXR) signaling pathway (AID 651751; call rule not given here; also: 0% is about no effect); conditions: rPXR reporter cells, luciferase (One-Glo), 24 h
[22] = qHTS assay for small molecule activators of the human pregnane X receptor (PXR) signaling pathway (AID 720659; call rule not given here; also: 0% is about no effect)

Sequence of Thyroid hormone receptor beta (Homo sapiens) (P10828 whole entry, looked up): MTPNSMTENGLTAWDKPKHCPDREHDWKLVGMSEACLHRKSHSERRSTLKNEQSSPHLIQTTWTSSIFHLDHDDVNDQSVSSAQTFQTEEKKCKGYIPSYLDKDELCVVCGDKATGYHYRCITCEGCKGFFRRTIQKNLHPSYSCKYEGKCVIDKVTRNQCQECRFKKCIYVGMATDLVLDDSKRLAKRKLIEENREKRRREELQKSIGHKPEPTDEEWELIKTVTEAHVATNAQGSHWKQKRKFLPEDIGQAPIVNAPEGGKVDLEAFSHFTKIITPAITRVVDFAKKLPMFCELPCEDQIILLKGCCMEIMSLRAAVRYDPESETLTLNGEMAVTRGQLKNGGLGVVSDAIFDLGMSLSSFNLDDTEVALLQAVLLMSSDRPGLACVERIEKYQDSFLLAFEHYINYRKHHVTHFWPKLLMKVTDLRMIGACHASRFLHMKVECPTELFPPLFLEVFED
Sequence of Vitamin D3 receptor (Homo sapiens) (P11473 whole entry, looked up): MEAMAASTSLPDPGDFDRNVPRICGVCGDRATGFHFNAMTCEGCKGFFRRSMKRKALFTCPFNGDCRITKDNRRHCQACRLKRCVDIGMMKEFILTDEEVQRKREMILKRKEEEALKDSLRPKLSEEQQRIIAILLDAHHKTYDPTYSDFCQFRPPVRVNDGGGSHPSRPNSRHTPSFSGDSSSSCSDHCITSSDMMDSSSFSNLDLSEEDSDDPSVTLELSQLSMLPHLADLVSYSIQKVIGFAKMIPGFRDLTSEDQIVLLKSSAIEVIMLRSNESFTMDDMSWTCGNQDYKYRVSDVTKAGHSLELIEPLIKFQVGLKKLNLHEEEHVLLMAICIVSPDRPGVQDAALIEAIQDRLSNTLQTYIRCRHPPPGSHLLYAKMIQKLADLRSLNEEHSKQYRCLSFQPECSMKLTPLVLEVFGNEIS
Sequence of Peroxisome proliferator-activated receptor gamma (Homo sapiens) (P37231 whole entry, looked up): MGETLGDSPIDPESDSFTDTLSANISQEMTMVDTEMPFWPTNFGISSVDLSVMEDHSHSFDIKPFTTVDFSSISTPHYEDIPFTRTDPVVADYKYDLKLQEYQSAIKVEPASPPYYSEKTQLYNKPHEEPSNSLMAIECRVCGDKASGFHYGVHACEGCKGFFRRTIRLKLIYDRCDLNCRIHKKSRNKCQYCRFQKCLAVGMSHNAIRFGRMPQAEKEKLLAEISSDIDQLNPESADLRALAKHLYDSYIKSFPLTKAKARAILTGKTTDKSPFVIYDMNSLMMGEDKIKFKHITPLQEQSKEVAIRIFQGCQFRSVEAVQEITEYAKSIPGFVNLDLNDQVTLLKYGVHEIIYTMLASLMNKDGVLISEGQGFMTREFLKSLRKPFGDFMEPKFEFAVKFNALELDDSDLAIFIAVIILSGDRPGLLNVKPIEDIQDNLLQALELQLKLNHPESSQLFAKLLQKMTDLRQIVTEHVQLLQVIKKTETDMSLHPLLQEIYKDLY
Sequence of Peroxisome proliferator-activated receptor delta (Homo sapiens) (Q03181 whole entry, looked up): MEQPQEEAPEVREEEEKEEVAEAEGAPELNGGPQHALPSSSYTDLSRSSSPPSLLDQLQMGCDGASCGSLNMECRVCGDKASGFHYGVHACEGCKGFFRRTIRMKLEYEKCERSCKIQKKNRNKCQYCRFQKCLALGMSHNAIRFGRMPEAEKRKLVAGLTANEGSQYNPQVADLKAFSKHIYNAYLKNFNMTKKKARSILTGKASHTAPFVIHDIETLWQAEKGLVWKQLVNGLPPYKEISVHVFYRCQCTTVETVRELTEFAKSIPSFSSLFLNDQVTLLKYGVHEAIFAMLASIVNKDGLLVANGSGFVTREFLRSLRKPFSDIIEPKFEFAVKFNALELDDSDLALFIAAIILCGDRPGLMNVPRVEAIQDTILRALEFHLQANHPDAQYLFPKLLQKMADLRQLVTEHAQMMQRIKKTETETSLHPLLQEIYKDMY
Sequence of Bile acid receptor (Homo sapiens) (Q96RI1 whole entry, looked up): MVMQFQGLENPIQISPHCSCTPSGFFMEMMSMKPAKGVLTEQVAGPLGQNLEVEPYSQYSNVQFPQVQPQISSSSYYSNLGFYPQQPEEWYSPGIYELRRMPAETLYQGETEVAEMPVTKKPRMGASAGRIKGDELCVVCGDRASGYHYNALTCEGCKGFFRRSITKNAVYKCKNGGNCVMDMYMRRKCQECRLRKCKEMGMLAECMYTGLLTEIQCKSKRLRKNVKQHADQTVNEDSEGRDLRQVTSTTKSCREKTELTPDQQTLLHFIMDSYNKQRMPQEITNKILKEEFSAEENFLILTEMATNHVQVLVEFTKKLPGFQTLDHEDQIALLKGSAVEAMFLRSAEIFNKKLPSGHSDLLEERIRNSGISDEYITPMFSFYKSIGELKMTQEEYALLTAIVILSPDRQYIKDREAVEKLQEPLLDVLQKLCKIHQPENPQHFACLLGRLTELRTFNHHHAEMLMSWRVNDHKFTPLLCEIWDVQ
Sequence of Nuclear receptor subfamily 1 group I member 2 (Rattus norvegicus) (Q9R1A7 whole entry, looked up): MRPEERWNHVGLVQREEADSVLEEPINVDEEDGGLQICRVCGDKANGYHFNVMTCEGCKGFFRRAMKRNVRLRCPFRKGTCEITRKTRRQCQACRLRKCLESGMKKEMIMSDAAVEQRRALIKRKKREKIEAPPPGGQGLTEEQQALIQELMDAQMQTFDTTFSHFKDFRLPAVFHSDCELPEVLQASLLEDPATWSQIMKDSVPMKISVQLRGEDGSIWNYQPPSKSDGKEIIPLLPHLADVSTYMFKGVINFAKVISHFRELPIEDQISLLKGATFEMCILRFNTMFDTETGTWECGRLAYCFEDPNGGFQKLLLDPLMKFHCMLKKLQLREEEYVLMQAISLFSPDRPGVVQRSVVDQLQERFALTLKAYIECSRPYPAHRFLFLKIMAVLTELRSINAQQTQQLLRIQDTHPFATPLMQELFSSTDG
Sequence of Retinoic acid receptor RXR-alpha (Homo sapiens) (P19793 whole entry, looked up): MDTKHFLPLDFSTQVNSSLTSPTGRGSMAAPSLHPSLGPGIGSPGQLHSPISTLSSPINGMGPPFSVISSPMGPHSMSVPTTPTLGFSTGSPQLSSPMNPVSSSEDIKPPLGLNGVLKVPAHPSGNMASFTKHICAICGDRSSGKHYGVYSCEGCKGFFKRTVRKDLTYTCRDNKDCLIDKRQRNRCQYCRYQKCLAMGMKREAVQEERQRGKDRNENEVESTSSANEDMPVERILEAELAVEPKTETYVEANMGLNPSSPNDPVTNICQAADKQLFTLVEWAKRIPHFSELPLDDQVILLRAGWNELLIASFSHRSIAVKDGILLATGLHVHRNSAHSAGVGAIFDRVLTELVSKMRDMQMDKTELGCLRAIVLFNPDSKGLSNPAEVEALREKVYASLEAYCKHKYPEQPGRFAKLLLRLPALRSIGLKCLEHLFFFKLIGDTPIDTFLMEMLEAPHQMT
Sequence of Peroxisome proliferator-activated receptor alpha (Homo sapiens) (Q07869 whole entry, looked up): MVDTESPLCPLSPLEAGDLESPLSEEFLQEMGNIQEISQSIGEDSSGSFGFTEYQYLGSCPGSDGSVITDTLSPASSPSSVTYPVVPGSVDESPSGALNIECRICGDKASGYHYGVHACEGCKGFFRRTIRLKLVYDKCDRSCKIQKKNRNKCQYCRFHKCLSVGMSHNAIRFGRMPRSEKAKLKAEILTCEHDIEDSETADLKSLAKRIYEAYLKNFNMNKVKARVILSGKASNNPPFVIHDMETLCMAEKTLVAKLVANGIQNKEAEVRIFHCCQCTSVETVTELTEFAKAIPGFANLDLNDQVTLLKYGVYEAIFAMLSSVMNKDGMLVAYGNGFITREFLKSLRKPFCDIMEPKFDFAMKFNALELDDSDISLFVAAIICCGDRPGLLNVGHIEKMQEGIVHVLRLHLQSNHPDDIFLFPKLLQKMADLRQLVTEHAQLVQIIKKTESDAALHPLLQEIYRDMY

O=C(O)CCCCCCCCC(=O)O
9.91%: max response [8]
1.66%: max response [2]
inactive: outcome [1] | Potency [3] | outcome [4] | outcome [5] | outcome [6] | outcome [7] | outcome [9] | outcome [10] | activity change % (negative = inhibition) [11] 3.38% | Potency [12] | activation [13] 0.877% | activation [14] -1.2% | activation [15] -2.45% | max response [16] -0.446% | Potency [17] | max response [18] -1.89% | Potency [19] | Potency [20] | max response [21] -1.81% | outcome [22]
